ERK AVP inh – vasopressin-driven ERK pathway inhibition; 0.99% of 72,000 active; HEK293-V1b, vasopressin-stimulated pERK AlphaScreen; Potency, µM (doses to about 57.5 µM), for inactives: at the top dose activity, negative = inhibition, most hits filed as inhibitors; AID 995; also: nearly all actives have a fitted effect of over 55% in size
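V1b-HEK293 cells; cpd 30 min 37C; 25 nM vasopressin 5 min; lyse 10 min; AlphaScreen beads 5 hr RT. Normalized to DMSO basal and 25 nM vasopressin; AC50 by Hill fit.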
Hsp90 Hop PPI – changes Hsp90-Hop TPR2A binding signal, up or down; AID 595; AlphaScreen TPR2A-His6 binding biotin-Hsp90 C-terminal peptide; Potency, µM (titrated, usually from 57 µM), without a hit: top-dose activity change, negative = inhibition; 0.44% of 71,000 active; active = well fitted curve in either direction with a large enough effect; inconclusive = small, poorly fitted or top-dose-only effect, or another doubt
FLuc inh – firefly luciferase inhibition. P08659. purified firefly luciferase, luminescence, 8 min. Potency, µM (series often up to 57.1 µM), for the others: at the top dose activity change, negative = inhibition, usual class: inhibitors. 2.2% of 72,000 active. AID 411; also: nearly all actives have a fitted effect of over 40% in size
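Firefly luciferase (PKLight detection mix) with 10 uM ATP in pH 7.2 imidazole buffer (KCl, MgCl2, Tween 20, BSA). Compounds tested across a concentration series (qHTS). Luminescence read after 8 min at ambient temperature.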
Bst PK mod – alters activity of Bacillus stearothermophilus pyruvate kinase | 1.2% of 51,000 active | purified pyruvate kinase, luminescence ATP production; ribose 5-phosphate activator present at AC10 | Potency, µM | AID 361; in the data active = potency below about 11 µM; inconclusive = mostly about 12 µM to 25 µM;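 the screen sought inhibitors and activators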;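 also: scaled between full activation by ribose 5 phosphate and full inhibition by luteolin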
Tau fil binding – tau filament binding | P10636 | recombinant tau filaments, thioflavin S fluorescence, 15 h; filaments grown with octadecylsulfate alongside compound | Potency, µM (titrated, usually from 57.1 µM), for inactives: top-dose activity change, negative = inhibition | 2% of 71,000 active | AID 596;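 also: actives lower thioflavin S fluorescence by blocking filaments or displacing dye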
Target sequence (P10636 whole entry, looked up): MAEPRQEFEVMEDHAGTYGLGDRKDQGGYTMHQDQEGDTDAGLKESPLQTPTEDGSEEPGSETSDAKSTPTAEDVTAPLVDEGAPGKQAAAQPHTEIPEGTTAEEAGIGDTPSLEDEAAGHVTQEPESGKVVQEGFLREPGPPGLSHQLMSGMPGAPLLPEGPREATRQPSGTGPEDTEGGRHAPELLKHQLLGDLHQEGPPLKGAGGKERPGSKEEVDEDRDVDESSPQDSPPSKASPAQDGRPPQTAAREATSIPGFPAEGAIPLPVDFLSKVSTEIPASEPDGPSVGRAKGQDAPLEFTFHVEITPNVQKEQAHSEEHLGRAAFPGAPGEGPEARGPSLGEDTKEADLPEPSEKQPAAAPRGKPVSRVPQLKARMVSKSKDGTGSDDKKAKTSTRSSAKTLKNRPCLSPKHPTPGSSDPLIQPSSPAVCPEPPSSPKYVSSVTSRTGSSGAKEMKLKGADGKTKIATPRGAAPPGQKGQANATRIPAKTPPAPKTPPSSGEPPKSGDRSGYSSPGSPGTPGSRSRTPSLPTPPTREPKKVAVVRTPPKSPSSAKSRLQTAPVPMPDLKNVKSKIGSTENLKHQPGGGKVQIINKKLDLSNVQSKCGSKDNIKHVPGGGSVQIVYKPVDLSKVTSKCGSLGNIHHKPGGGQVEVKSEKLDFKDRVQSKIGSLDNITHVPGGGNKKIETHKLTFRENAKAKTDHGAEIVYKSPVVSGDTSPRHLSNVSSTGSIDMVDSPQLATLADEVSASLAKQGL
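His-tagged recombinant human tau (exons 2, 3, 10; 1 uM final) fibrillized with 30 uM sodium octadecylsulfate, 15 h at 37 C, in pH 7.4 HEPES buffer with 10 uM thioflavine S and 5 mM DTT. Reduced ThS fluorescence (450/510 nm) marks activity.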
15-hLO inh – inhibitors of human 15-lipoxygenase (ALOX15); purified 15hLO-1, xylenol orange hydroperoxide absorbance; Potency, µM (top dose mostly 57.1 µM), for inactives: at the highest dose activity change, negative = inhibition, usual class: inhibitors; 1.4% of 74,000 active; AID 887; also: nearly all actives have a fitted effect of over 55% in size
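Quantitative HTS in 25 mM Hepes pH 7.5 containing 0.01% Triton X-100: human 15hLO-1 at 40 nM, arachidonic acid at 50 uM, 6 min turnover. Product quantified via ferrous oxidation/xylenol orange, 573:405 nm absorbance ratio.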
An asterisk follows results filed as active; i = inactive; u = inconclusive; x = no result shown; [ ] = another dose, or the depositor's remark. Rows were chosen to be rich in hits. Some 6.1% of all compounds tested hit in one or more screens of this group. Unless noted, calls follow the shape of the dose curve; as a rule, active = well fitted curve in the direction sought with a large enough effect; inconclusive = small, poorly fitted or top-dose-only effect, or another doubt; inactive = no such curve, though single readings can be large; an effect the other way counts as inactive or inconclusive. Unless noted, % is scaled to controls: 0 for no effect and ±100 for the full control effect; potency is read from the fitted curve at half-maximal effect.

SMILES	ERK AVP inh	Hsp90 Hop PPI	FLuc inh	Bst PK mod	Tau fil binding	15-hLO inh
COC(=O)c1c(C)nn(-c2ccccc2)c1N	-4%	0%	-5%	x	-11%	5%
CCCCC(CC)CNCC(CC)CCCC (stereo not given)	20%	0%	x	x	2%	7%
NCCCC(=O)N1c2ccccc2Sc2ccccc21	u	-10%[2.3 µM]	2%	x	u	5%
O=C(Nc1cccc(F)c1)N1CC[C@@]2(CCCN(S(=O)(=O)c3ccccc3)C2)C1	6%	-2%	0%[11.4 µM]	x	7%	-2%
CN1c2cc3c(cc2N=C(c2ccc(C(=O)O)cc2)c2ccccc21)C(C)(C)CCC3(C)C	u	x	x	x	x	-23%
CN(N=O)C(=O)N[C@H]1C(O)OC(CO)[C@@H](O)[C@H]1O (stereo not given in full)	4%	0%	2%	x	u	5%[25.6 µM]
O=C(O)CCN1C(=O)C(=C2CCCCCC2)SC1=S	-19%	-2%	5%	>57	4%	-15%
CO[C@@H]1/C=C\CC(=O)N[C@@H](C)C(=O)OC[C@@H](OC)[C@H](C)/C=C\CC(=O)OC[C@H]1C	-2%[11.5 µM]	x	1%[11.4 µM]	x	x	10%[11.4 µM]
Cc1ccc(-c2cc(C(F)F)n3ncc(C(=O)N4CCN5CCCC5C4)c3n2)cc1 (stereo not given)	-13%	-5%	0%	>57	25µM*	-6%
COc1ccccc1-c1cc(C(=O)N2CCN(c3ccccc3OC)CC2)no1	0%	-2%	0%	>57	0%	-7%
CCCCNc1nc(C)nc2c1nc(-c1ccccc1)n2CC1CCN(C)CC1	u	-2%	x	x	2%	1%
COc1cccc2sc(Nc3nc(-c4ccccn4)cs3)nc12	-29%	u	u	x	128%	7%
COC(=O)C(C)Sc1nc2c(c(=O)[nH]c(=O)n2C)n1CCC(C)C (stereo not given)	32µM*	-2%	2%	>57	-2%	8%
Cc1noc(C)c1C(=O)N1CCC[C@@]2(CCN(c3ccccn3)C2)C1	10%	0%	1%[11.4 µM]	x	-1%	3%
Nc1nc(-c2ccccc2)cc(N2CCCCC2)n1	-4%	-8%	1%	x	25µM*	-20%
COc1ccc(-c2cc3nc4n(c(=O)c3s2)CCOC4)cc1	x	x	2µM*	6.7*	x	x
COc1ccc(OCC(=O)Nc2ccc3c(c2)nc2n3CCSC2)cc1	u	-3%	-3%	>57	0%	-11%
CCOC(=O)c1ccc(NC(=O)c2cccc(S(=O)(=O)N3CCOCC3)c2)cc1	5µM*	-3%	-7%	x	-8%	-19%
O=C1C(=C2CCCCC2)SC(=S)N1Cc1ccco1	-9%	-2%[11 µM]	0%	x	-24%[11.4 µM]	4µM*
COC(=O)NC(CC(C)=O)c1ccc2c(c1)OCO2 (stereo not given)	21%[11.5 µM]	x	x	x	x	2%[11.4 µM]
C/C(CCN1CCCCc2nc(C)c(C)cc21)=N\OC[C@@H](O)COCc1ccco1	22%[11.5 µM]	x	-3%[11.4 µM]	x	x	4%[11.4 µM]
CCNc1ncc2nc(-c3ccccc3)c(=O)n(C[C@H]3CCCO3)c2n1	8%	-4%	0%[11.4 µM]	x	28%	2%
COc1ccccc1Nc1nc2ccccc2n1C	x	-9%	16µM*	x	5%	-6%
Cn1ccnc1SCc1cn2cc(Br)ccc2n1	-28%	1%	16µM*	i	-7%	11%
O=C1NC(=O)c2cc(Nc3ccccc3)c(Nc3ccccc3)cc21	32µM*	x	x	x	x	-13%
SMILES	ERK AVP inh	Hsp90 Hop PPI	FLuc inh	Bst PK mod	Tau fil binding	15-hLO inh
Cc1cc2c(c(=O)o1)[C@H](O)[C@H]1O[C@@H]1C2=O	0%[11.5 µM]	x	1%[11.4 µM]	x	x	u
COC(=O)[C@@H]1CC[C@H](C)[C@@H](c2ccc(C)cc2)N1C(=O)c1ccc(/C=N\O[C@@H](C)c2cc(-c3c(C)cc(C)cc3C)no2)cc1	-8%[11.5 µM]	x	-2%[11.4 µM]	x	x	32%[11.4 µM]
COc1ccc2nc3sc(C(=O)NCc4cccs4)c(N)c3cc2c1	u	-7%	-6%	i	u	20µM*
O=C(COC(=O)C1CCC1)NCc1ccccc1Cl	12%	1%	16µM*	>57	3%	4%
O=C(c1ccccc1)N1CCCCC(Sc2nnc3ccccn23)C1=O (stereo not given)	6%	1%	-1%	>57	5%	2%
CCOc1ccc(NC(=O)c2ccc(N)cc2)cc1	x	-4%	13µM*	x	-2%	7%
O=C(CN1C(=O)c2cccc3cccc1c23)Nc1ccc2c(c1)OCO2	2%	3%	1%	1.9*	94%	-20%
COc1ccc(NC2=NC3(CCCCC3)N=C(N)N2)cc1	3%	-12%	-1%	>57	15%	25µM*
O=C(CN1CC(c2ccccc2)CC1=O)Nc1ccc2c(c1)OCO2 (stereo not given)	-13%	-7%	-4%	x	25µM*	0%
COC(=O)C1(Cc2ccccc2)C2c3cc(C(=O)N4CCCC4)n(Cc4ccc(OC(F)(F)F)cc4)c3CC2CN1C(=O)c1ccccc1 (stereo not given)	5%	-11%	x	x	6%	x
CCCn1c(-c2ccc(F)cc2)nc2c(NC(C)CN(C)C)nc(C)nc21 (stereo not given)	0%	-2%	x	x	-8%	6%
COc1ccc(NC2=Nc3ccccc3CC2)cc1	-24%	-2%	20µM*	>57	5%	-14%
CC(=O)OC/C=C(\C)CC/C=C(\C)CC/C=C(\C)CC/C=C(\C)CC/C=C(\C)CC/C=C(\C)CC/C=C(\C)CC/C=C(\C)CCC=C(C)C	0%	x	x	x	x	-5%
Nc1ccc(N2CCCCC2)cc1N1CCCCC1	u	u	-4%	>57	7.9µM*	u
CC(=O)N1CCC[C@@]2(CCN(Cc3nccs3)C2)C1	-7%	-5%	2%[11.4 µM]	x	-1%	7%
O=c1c2ccccc2sn1-c1ccc(S(=O)(=O)N2CCCC2)cc1	-2%	-5%	0%	>57	1%	0.1µM*
O=C1CCCC/C1=C\Nc1ccc(Cl)cn1	6%	-3%	-7%	>57	5%	-16%
CC(C)C[C@@H](CC(=O)N[C@@H](CCC(=O)O)CC(=O)O)NC(=O)[C@@H]1CCCC[C@H]1NC(=O)C[C@@H](NC(=O)C[C@H](Cc1c[nH]c2ccccc12)NC(=O)[C@@H]1CNCC[C@H]1N)C(C)C	x	-4%	x	x	-7%	x
O=c1c(-c2ccc(F)c(F)c2)nc2cncnc2n1Cc1ccccc1	-23%	-18%	0%[11.4 µM]	x	13µM*	-3%
CCN(CC)c1ccc(C(=O)Nc2cccc(F)c2)cc1	u	0%	10µM*	x	-5%	-24%
COc1ccccc1-c1cc(C(=O)Nc2cccnc2)no1	-7%	-1%	13µM*	i	-6%	-2%
c1coc(-c2nnc3sc(Cc4cccs4)nn23)c1	x	x	1%[25.5 µM]	>11	x	x
CCOC(=O)CSc1nc(-c2ccc3c(c2)OCO3)ccc1C#N	x	x	4µM*	4.3*	x	x
COC(=O)C/C=C\[C@H](C)[C@@H](OCc1ccccc1Br)C(C)C	14%[11.5 µM]	x	-1%[11.4 µM]	x	x	2%[11.4 µM]

Screening data (PubChem)
